A selection: hits, their analogues and other compounds. The true share with any hit is near 3.5%.
14-3-3 Bad PPI: disrupts binding of bovine 14-3-3 zeta to phospho-Bad peptide; inhibition, % at 21.7 µM; TR-FRET 14-3-3zeta/Dy647-pBad peptide displacement, 1 h; actives 0.71% (n = 220,000); AID 781; P63103;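 active = inhibition above about 70%, limit read from the data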;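 also: 0% = full 14-3-3 plus peptide FRET controls and 100% = background without 14-3-3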
Mcl1-Noxa inh: disrupts binding of human Mcl-1 to Noxa peptide; TR-FRET Mcl-1/Noxa peptide binding, 2 h; actives 1.5% (n = 220,000); Q07820; inhibition, % at 21.7 µM;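 active = compounds that cut the protein-peptide binding signal by more than 50% relative to plate controls in a single-dose test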;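 also: His-tagged Mcl-1 with rhodamine Noxa BH3 peptide and terbium anti-His antibody; 0% = Mcl-1 plus Noxa peptide wells and 100% = peptide-only wells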
Mcl1-Bid inh: Mcl-1/Bid interaction inhibition; Q07820; actives 0.97% (n = 220,000); TR-FRET Mcl-1/Bid-Dy647 peptide binding, 1536-well; inhibition, % at 21.7 µM;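 active = compounds that cut the binding signal by more than half at the single screening dose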;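 also: His-tagged Mcl-1 with europium anti-His antibody binding Bid BH3 peptide; 0% = Mcl-1 plus peptide wells and 100% = peptide-only wells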
Bim-Mcl-1: inhibitors of Bim-Mcl-1 interaction, human | actives 0.1% (n = 190,000) | Q07820 | Bead-based flow cytometry, Bim peptide-Mcl-1 binding | inhibition, % at 10 µM | AID 1009; in the data active = inhibition above about 40%;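 also: 0% = no compound tracer wells and 100% = peptide blocker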
Hck-Nef inh: inhibitors of human Hck kinase activated by Nef. actives 0.68% (n = 220,000). P08631. inhibition, % at 20 µM. AID 463187. Recombinant Hck-YEEI plus Nef, Z-Lyte FRET kinase assay;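 active = Hck-Nef kinase inhibition above about 50%, limit read from the data; inactive = inhibition below that limit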;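 also: 0% = DMSO with Hck plus Nef and 100% = Hck alone without Nef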
Target sequence (P08631 whole entry, looked up): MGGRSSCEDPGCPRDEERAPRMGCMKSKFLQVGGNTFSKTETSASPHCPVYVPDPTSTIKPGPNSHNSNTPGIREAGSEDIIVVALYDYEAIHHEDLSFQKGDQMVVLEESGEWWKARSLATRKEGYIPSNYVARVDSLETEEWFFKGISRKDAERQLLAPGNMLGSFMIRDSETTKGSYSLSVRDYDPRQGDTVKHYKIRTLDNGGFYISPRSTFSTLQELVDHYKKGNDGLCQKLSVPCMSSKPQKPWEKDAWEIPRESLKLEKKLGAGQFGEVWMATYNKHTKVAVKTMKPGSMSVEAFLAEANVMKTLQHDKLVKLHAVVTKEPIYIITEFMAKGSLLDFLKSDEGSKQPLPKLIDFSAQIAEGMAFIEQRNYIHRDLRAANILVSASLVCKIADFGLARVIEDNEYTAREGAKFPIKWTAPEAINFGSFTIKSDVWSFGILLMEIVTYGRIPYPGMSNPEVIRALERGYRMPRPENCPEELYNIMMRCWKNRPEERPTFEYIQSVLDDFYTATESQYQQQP
eIF4E 4G PPI: inhibitors of eIF4E and eIF4G interaction in translation initiation; AID 782; inhibition, % at 21.7 µM; TR-FRET eIF4E-eIF4GI(517-606) binding, 2 h; actives 0.37% (n = 220,000);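 active = inhibition above about 30%, limit read from the data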;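 also: 0% = full FRET control wells and 100% = background wells lacking eIF4GI fragment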
Hck Nef conf: Hck-Nef kinase inhibition, confirmation | shares compounds with Hck-Nef inh | Recombinant Hck-YEEI:Nef, Z-Lyte FRET kinase assay | calls only at 10 µM | actives 28% (n = 1,300);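 active = average inhibition of at least 50%, with Z-scores no higher than 3 in both the phospho-tyrosine peptide and fluorescence counterscreens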
* hit, by the source's call; [ ] = dose if it differs, or a comment.

O=C(Nc1ccc(N2CCCCC2)cc1)c1ccccc1 was read as 14-3-3 Bad PPI -2, Mcl1-Noxa inh 36, Mcl1-Bid inh -23, Bim-Mcl-1 0, Hck-Nef inh -2 and eIF4E 4G PPI 0.
COc1ccc(C)cc1NC(=O)c1ccccc1NS(=O)(=O)c1cccc2cccnc12 was read as 14-3-3 Bad PPI 2, Mcl1-Noxa inh -4, Mcl1-Bid inh 2, Bim-Mcl-1 -6, Hck-Nef inh 1 and eIF4E 4G PPI 4.
`O=C(Nc1ccc(-c2nc3cc(Cl)ccc3c(=O)o2)cc1)c1ccco1` gave 14-3-3 Bad PPI 31, Mcl1-Noxa inh -20, Mcl1-Bid inh 72*, Bim-Mcl-1 -5, Hck-Nef inh 31 and eIF4E 4G PPI -3.
`COc1cc(OC)cc(C(=O)NNC(=O)c2cc3c(s2)CCCC3)c1` gave 14-3-3 Bad PPI -7, Mcl1-Noxa inh -5, Mcl1-Bid inh -49, Bim-Mcl-1 2, Hck-Nef inh 1 and eIF4E 4G PPI 1.
`Cc1ccc(CNc2ncccc2-c2nc3cc(Cl)ccc3o2)cc1` gave 14-3-3 Bad PPI 4, Mcl1-Noxa inh -5, Mcl1-Bid inh -33, Bim-Mcl-1 0, Hck-Nef inh 66*, eIF4E 4G PPI -1 and Hck Nef conf active.
`COc1ccccc1C(=O)C1CCCN(Cc2cn[nH]c2C2CCCCC2)C1` (stereo not drawn) gave 14-3-3 Bad PPI -5, Mcl1-Noxa inh 13, Mcl1-Bid inh -19, Bim-Mcl-1 -2, Hck-Nef inh 11 and eIF4E 4G PPI 2.
`O=C(CCN1CCOCC1)NNC(=S)NC(=O)c1ccccc1` gave 14-3-3 Bad PPI -12, Mcl1-Noxa inh -9, Mcl1-Bid inh -78, Bim-Mcl-1 -2, Hck-Nef inh 9 and eIF4E 4G PPI 1.
Screening CC(C)(C)c1ccc(CN2N=C(/C=C/c3ccccc3)CCC2=O)cc1 returned 14-3-3 Bad PPI -14, Mcl1-Noxa inh 7, Mcl1-Bid inh 7, Bim-Mcl-1 2, Hck-Nef inh 10 and eIF4E 4G PPI 3.
Screening Cc1cc(C)c2c(N)c(C(=O)N/N=C/c3cccnc3)sc2n1 returned 14-3-3 Bad PPI -3, Mcl1-Noxa inh 31, Mcl1-Bid inh -59, Hck-Nef inh 73*, eIF4E 4G PPI 3 and Hck Nef conf inactive.
`O=c1[nH]ncc(N/N=C\c2ccncc2)c1Cl` gave 14-3-3 Bad PPI -5, Mcl1-Noxa inh 7, Mcl1-Bid inh -34, Bim-Mcl-1 2, Hck-Nef inh 43 and eIF4E 4G PPI -1.
For CCOC(=O)c1c(NC(=O)c2cc(-c3ccc(Cl)s3)nc3ccccc23)sc(C(N)=O)c1C the results were 14-3-3 Bad PPI 72*[fluorescence artefact?], Mcl1-Noxa inh 19, Mcl1-Bid inh 61*, Bim-Mcl-1 -5, Hck-Nef inh 66*, eIF4E 4G PPI 16 and Hck Nef conf inactive.
COc1ccc(C2=CC3=C(Br)C(=O)C(C)(OC(=O)C4CCCC4)C(=O)C3=CO2)cc1 (stereo not drawn) was read as 14-3-3 Bad PPI 11, Mcl1-Noxa inh 27, Mcl1-Bid inh -44, Hck-Nef inh 82*, eIF4E 4G PPI 4 and Hck Nef conf active.
`Cc1ccc(Cl)cc1NC1=NC(=S)N(C(C)C)C12CCCCC2` gave 14-3-3 Bad PPI -9, Mcl1-Noxa inh -27, Mcl1-Bid inh -42, Bim-Mcl-1 -4, Hck-Nef inh 2 and eIF4E 4G PPI 0.
Cc1ccc(S(=O)(=O)Nc2ccc(N(C)C)cc2)cc1 was read as 14-3-3 Bad PPI 6, Mcl1-Noxa inh 73*, Mcl1-Bid inh -3, Bim-Mcl-1 0, Hck-Nef inh 85*, eIF4E 4G PPI 12 and Hck Nef conf inactive.
For O=C(Nc1ccc2oc(=O)ccc2c1)c1ccc(-c2cccc([N+](=O)[O-])c2)o1 the results were 14-3-3 Bad PPI 92*, Mcl1-Noxa inh 70*, Mcl1-Bid inh 80*, Hck-Nef inh 66*, eIF4E 4G PPI 13 and Hck Nef conf inactive.
For COc1cc2[nH]c(=O)n(CCC(=O)N3CCN(c4cccc(C)c4C)CC3)c(=O)c2cc1OC the results were 14-3-3 Bad PPI 19, Mcl1-Noxa inh 21, Mcl1-Bid inh 54*, Bim-Mcl-1 -3, Hck-Nef inh 74*, eIF4E 4G PPI 8 and Hck Nef conf inactive.
